eLon inh = inhibitors of E. coli Lon protease, primary screen, biochemical, fluorescence polarization | actives 0.42% (n = 360,000) | inhibition, % at 7.94 µM | purified E. coli Lon protease; in the data active means inhibition above about 13%, passing the limit was not always enough
IDE cell inh = human IDE inhibitors in live cells, primary screen, fluorescence polarization, HEK cells, FAbetaB substrate | inhibition, % at 5.59 µM | AID 434962, 2010 | actives 0.41% (n = 320,000) | FAbetaB cleavage | Insulin-degrading enzyme (Homo sapiens), P14735;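 active means percent inhibition above the average of all tested compounds plus 3 SD, set per screening campaign, cut at about 16% in these data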;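 further: IDE supplied by intact live HEK cells; FP after avidin binding of uncleaved biotin substrate so inhibition keeps polarization high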
IDE cell activ = human IDE activators in live cells, primary screen, fluorescence polarization, HEK cells, FAbeta-B substrate; Insulin-degrading enzyme (Homo sapiens), P14735; FAbeta-B cleavage; 0% vehicle, 100% cell-free pure enzyme wells; activation, % at 5.96 µM; actives 0.073% (n = 340,000);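 active means activation above the mean of all tested compounds plus 3 SD, set per screening campaign, cut at about 17% in these data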
Rin1-Abl PPI inh = inhibitors of Rin1-Abl protein binding, primary screen, biochemical, TR-FRET. inhibition, % at 7.35 µM. actives 0.4% (n = 360,000); in the data active means inhibition above about 5%, passing the limit was not always enough
PKA-R2B activ = activators of PKA-R2B holoenzyme, primary screen, biochemical, fluorescence polarization, Cy5-IP20, human. PKA-R2B holoenzyme dissociation; R2B truncated from residue 108, S112A mutant; 0% DMSO only, 100% 113 µM cGMP. activation, % at 11.4 µM. actives 0.079% (n = 340,000);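 active means activation above a cutoff set at the mean over all compounds plus 3 SD, cut at about 18% in these data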;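 further: higher means more holoenzyme dissociation and a rise in polarization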
PKA-R1A activ = activators of PKA-R1A holoenzyme, primary screen, biochemical, fluorescence polarization, Cy5-IP20, bovine R1A, mouse PKAc. cAMP-dependent protein kinase type I-alpha regulatory subunit (Bos taurus) + …. PKA-R1A dissociation; scaled: DMSO 0%, 113 µM cGMP 100%. activation, % at 11.4 µM. actives 0.083% (n = 340,000);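 active means percent activation above the mean of all tested compounds plus 3 SD, cut at about 19% in these data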;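 further: higher means more PKAc released from R1A so a rise in polarization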
eLon confirm = E. coli Lon protease inhibitor retest, confirmation, biochemical, fluorescence polarization; shares compounds with eLon inh; purified E. coli Lon; inhibition, % at 7.94 µM; actives 31% (n = 1,400); in the data active means inhibition above about 16%
Numbers stand for hits. Sampled rows, rich in hits. Any-hit rate of the full collection: about 1.3%.

What do the screens show for `NNc1nc2ccc(F)cc2s1`?
eLon inh: inactive; IDE cell inh: inactive; IDE cell activ: inactive; Rin1-Abl PPI inh: inactive; PKA-R2B activ: inactive; PKA-R1A activ: inactive

Results for COc1ccc(C(=O)NNC2=CC(=O)CC(C)(C)C2)cc1OC ?
eLon inh: 17; IDE cell inh: inactive; IDE cell activ: inactive; Rin1-Abl PPI inh: inactive; PKA-R2B activ: inactive; PKA-R1A activ: inactive; eLon confirm: inactive

Results for CN(C)Cc1ccccc1-c1cccc2nccn12 ?
eLon inh: 17; Rin1-Abl PPI inh: inactive; eLon confirm: inactive

Results for Nc1nc(C2C(=O)CCCC2=O)cs1 ?
eLon inh: 30; IDE cell inh: inactive; IDE cell activ: inactive; Rin1-Abl PPI inh: inactive; PKA-R2B activ: inactive; PKA-R1A activ: inactive; eLon confirm: inactive

Results for CN1CCC(C(=O)N2CCCC(C(=O)c3ccc4c5c(cccc35)CC4)C2)CC1 (stereo unspecified) ?
eLon inh: inactive; IDE cell inh: inactive; IDE cell activ: inactive; Rin1-Abl PPI inh: inactive; PKA-R2B activ: inactive; PKA-R1A activ: inactive

What do the screens show for `CC1(C)Cc2c(cnn2-c2ccc(F)cc2)C(NC(=O)c2cnccn2)C1` (stereo unspecified)?
eLon inh: inactive; IDE cell inh: inactive; IDE cell activ: inactive; Rin1-Abl PPI inh: inactive; PKA-R2B activ: inactive; PKA-R1A activ: inactive

What do the screens show for `Cc1nn(Cc2ccc(Cl)cc2)c2sc(C(=O)O)cc12`?
eLon inh: inactive; IDE cell inh: inactive; Rin1-Abl PPI inh: inactive

What do the screens show for `N#Cc1c(N)sc(=S)c2c1CCCCC2`?
eLon inh: 20.3; IDE cell inh: inactive; IDE cell activ: inactive; Rin1-Abl PPI inh: inactive; PKA-R2B activ: inactive; PKA-R1A activ: inactive; eLon confirm: inactive

What do the screens show for `CNc1ccc2c3c(cccc13)C(=O)N(C)C2=O`?
eLon inh: active; IDE cell inh: inactive; IDE cell activ: 58.7; Rin1-Abl PPI inh: inactive; PKA-R2B activ: inactive; PKA-R1A activ: inactive; eLon confirm: active

How did c1ccc(C2OC3c4cccc5cccc(c45)C3N2c2ccccc2)cc1 (stereo unspecified) do in these assays?
eLon inh: 56; IDE cell inh: inactive; IDE cell activ: inactive; Rin1-Abl PPI inh: inactive; PKA-R2B activ: inactive; PKA-R1A activ: inactive; eLon confirm: inactive

What do the screens show for `CCN(CC(=O)Nc1c(F)cccc1F)C(=O)c1cc2ccccc2oc1=O`?
eLon inh: 23; IDE cell inh: inactive; IDE cell activ: inactive; Rin1-Abl PPI inh: inactive; PKA-R2B activ: inactive; PKA-R1A activ: inactive; eLon confirm: inactive

What do the screens show for `CN1C(c2ccccc2)CCOS1(=O)=O` (stereo unspecified)?
eLon inh: inactive; IDE cell inh: inactive; IDE cell activ: inactive; Rin1-Abl PPI inh: inactive; PKA-R2B activ: inactive; PKA-R1A activ: inactive

How did CCCc1c(C(=O)N/N=C(\CC)c2ccccc2)nnn1-c1nonc1N do in these assays?
eLon inh: inactive; Rin1-Abl PPI inh: inactive; PKA-R2B activ: inactive; PKA-R1A activ: inactive

Results for O=C(Oc1ccc2c(c1)O/C(=C\c1ccncc1)C2=O)c1ccccc1 ?
eLon inh: 24; IDE cell inh: inactive; IDE cell activ: inactive; Rin1-Abl PPI inh: inactive; PKA-R2B activ: inactive; PKA-R1A activ: inactive; eLon confirm: 32

How did Cc1cccc(NC(=O)C2CCCN(c3ncnc4c3nc3n4CCCCC3)C2)n1 (stereo unspecified) do in these assays?
eLon inh: inactive; IDE cell inh: inactive; IDE cell activ: inactive; Rin1-Abl PPI inh: inactive; PKA-R2B activ: inactive; PKA-R1A activ: inactive
